An excerpt weighted towards active compounds, which were near 3.2% of everything screened.
EBV LMP1 NFkB = reduces LMP1-driven NF-kappaB luciferase signal; actives 0.69% (n = 350,000); inhibition, % at 12.5 µM; LMP1-induced NF-kappaB luciferase reporter cells, luminescence; in the data active = inhibition above about 41%;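 note: 0% = neutral control wells and 100% = reference inhibitor control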
TWEAK-Fn14 inh = blocks TWEAK-Fn14 interaction in a reporter cell assay; TWEAK-stimulated Fn14 reporter cells, luciferase luminescence, 8 h; inhibition, % at 10 µM; actives 2% (n = 360,000); AID 1159606; in the data active = inhibition above about 50%
LGR2 antag = Drosophila LGR2 receptor signaling inhibition | HEK293 LGR2, CRE-luciferase, bursicon-stimulated, 4 h | inhibition, % at 9.99 µM | actives 0.35% (n = 380,000);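 active = drop in luminescence signal, shown as inhibition above about 50% in the replicate tests, limit read from the data, passing the limit was not always enough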;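 note: agonist challenge used bursicon conditioned medium at about half maximal strength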
PAX8 inh HTS = inhibitors of PAX8 transcriptional activity in RMG-I cells. RMG-I TPO-luciferase reporter, SteadyGlo, 24 h. inhibition, % at 12.6 µM. actives 1.2% (n = 360,000). AID 652154;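 active = mean replicate inhibition at least 60% with every replicate also reaching 60%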;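 note: luciferase light reporting Pax8 driven TPO promoter activity; plate controls were median of neutral control wells for no effect and mitoxantrone controls for full effect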
TROY signal inh = inhibitors of TROY-dependent NF-kB signaling; Q293 LMP1-TROYcd NF-kB luciferase reporter, 4 h; inhibition, % at 10 µM; actives 0.98% (n = 360,000);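 active = compounds whose plate-normalised and pattern-corrected inhibition of the luciferase reporter signal at the single screening dose is 50% or more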
EWS-Fli inh = blocks EWS/Fli oncoprotein-driven transcription; A673 NR0B1-luciferase reporter, viability-normalised; inhibition, % at 12.6 µM; actives 0.67% (n = 350,000);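 active = mean inhibition of at least 50% after viability correction, with every replicate also passing that limit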;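 note: firefly luciferase signal divided by Alamar Blue viability fluorescence both relative to DMSO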
DNA binding = DNA binding small molecules | shares compounds with EWS-Fli inh | salmon sperm DNA acridine orange fluorescence polarization | AC35, µM (doses to about 68 µM), for the others: at the top dose activity change, negative = DNA binding | actives 2% (n = 640) | AID 720586;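 active = fitted curve reaches a 35% signal fall AC35 below twice the sample's top valid tested dose, actives reach about 48 µM in these data; inactive = the rest, including activity in the rising direction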;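 note: lower polarization ratio signals compound binding to DNA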
* hit, by the source's call; ? = inconclusive; · = not tested or not shown.

SMILES	EBV LMP1 NFkB	TWEAK-Fn14 inh	LGR2 antag	PAX8 inh HTS	TROY signal inh	EWS-Fli inh	DNA binding
CCC(=O)N(C)C[C@H]1Oc2ncc(-c3ccccc3C)cc2C(=O)N([C@@H](C)CO)C[C@@H]1C	·	·	-4	·	·	-7	·
CN1c2ccc(-c3ccccc3)cc2[C@@H]2[C@@H](CCN2C(=O)c2ccccc2)[C@@H]1CO	·	·	2	-15	·	2	·
O=C(C[C@@H]1C[C@H]2c3cc(NC(=O)CC4CC4)ccc3O[C@H]2[C@H](CO)O1)NCc1ccccc1F	·	·	1	·	·	56*	-4%
O=C(NC1CCCC1)N1CCCCN2[C@@H](CO)[C@@H](c3ccc(/C=C/c4ccccc4)cc3)[C@@H]2C1	·	·	26	104*	·	73*	9%
COc1cc(OC)cc(-c2cc3nc(C)c(CCC(=O)NCc4ccccc4)c(C)n3n2)c1	29	66*	-12	18	46	57*	-9%
CCOc1ccc(OCc2ccc(C(=O)NN=Cc3ccc[nH]3)cc2)cc1	10	52*	8	34	10	57*	0%
Cc1ccsc1/C=N/Nc1cccc(C(=O)O)c1	66*	32	88*	90*	-67	66*	-8%
COc1cccc(NC(=O)CN2CCN(S(=O)(=O)c3ccc(F)cc3)CC2)c1	-7	10	-2	·	-29	-1	·
Nc1[nH]n(-c2ccccc2)c(=O)c1N=Nc1ccc2c(c1)OCO2	-34	-5	-90	-119	-25	-81	·
COc1ccccc1NC(=O)N[C@@H]1CC[C@@H](CCn2cc(-c3cccnc3)nn2)O[C@@H]1CO	·	·	-7	-1	·	-3	·
CC(=O)N1CCCC(c2cc(C(=O)Nc3ccccc3)no2)C1 (configuration not stated)	·	101*	88*	?	80*	75*	-2%
CCOC(=O)Cc1ccc(NC(=O)c2ccccc2Br)cc1	4	7	·	-36	-2	52*	-1%
Nc1ccn([C@@H]2O[C@H](CO)[C@@H](O)C2O)c(=O)n1 (some centres not stated)	47*	-44	28	25	23	51*	-7%
Cc1ccc(S(=O)(=O)Nc2ccc3c(c2)CC(=O)N([C@H](C)CO)C[C@@H](C)[C@@H](CN(C)Cc2ccc(Cl)c(Cl)c2)O3)cc1	·	·	26	30	·	4	·
O=C(NC(=O)c1ccccc1)Nc1ccccc1	22	72*	37	-7	10	56*	-13%
COc1ccc(NC(=O)N(C)C[C@@H]2OCCCC[C@@H](C)Oc3ccc(NC(=O)NC4CCCCC4)cc3C(=O)N([C@@H](C)CO)C[C@H]2C)cc1	·	·	17	6	·	8	·
C[C@@H]1CN([C@@H](C)CO)C(=O)c2cc(NS(=O)(=O)c3ccccc3)ccc2O[C@H]1CN(C)C(=O)Nc1cccc2ccccc12	·	·	22	-15	·	-9	·
O=C(O)c1ccc(N/N=C/c2cc(Br)cs2)cc1	-1	-6	43	26	49	65*	-3%
O=C1/C(=C/c2cccc([N+](=O)[O-])c2)CSc2ccc(Cl)cc21	-9	-16	-4	-13	-13	-11	·
CO[C@H]1CN(C)C(=O)c2ccc(NC(=O)c3ccccc3F)cc2OC[C@@H](C)N(CC2CC2)C[C@H]1C	·	·	-6	·	·	4	·
Cc1nc2cc(-c3ccc(Cl)cc3)nn2c(C)c1CCC(=O)NC(C)c1ccc2c(c1)OCCO2 (configuration not stated)	12	56*	-31	29	33	57*	1%
CCNC(=O)c1cc2c(c(-c3cccc(-c4cccc(OC)c4)c3)n1)[C@H](CCO)N([S@@](=O)C(C)(C)C)C2	·	·	-10	49	·	63*	-13%
Cc1ccsc1/C=N/Nc1ccc(C(=O)O)cc1	22	99*	69*	78*	49	71*	5%
O=c1c(Cl)cc(Cl)nn1-c1ccccc1	-11	37	-5	88*	3	64*	1%
CC(O)c1nc2ccccc2n1C/C=C/c1ccccc1 (configuration not stated)	-5	1	·	·	7	·	·
SMILES	EBV LMP1 NFkB	TWEAK-Fn14 inh	LGR2 antag	PAX8 inh HTS	TROY signal inh	EWS-Fli inh	DNA binding
COc1ccc(CC(N)c2csc(NC(=O)Nc3cccc(C(F)(F)F)c3)n2)cc1 (configuration not stated)	·	12	-4	-3	17	53*	-4%
O=C(Cc1nnc(NC(=O)c2ccccc2)s1)N/N=C\c1ccc(O)c(O)c1	2	8	-23	14	-9	11	·
O=C(OCCNc1nc(-c2ccccc2)nc2ccccc12)c1cccnc1	3	12	2	31	-1	2	·
CN(C)CC1CCC/C(=C\c2ccc(OC(=O)c3ccc(Cl)cc3)cc2)C1=O (configuration not stated)	25	17	7	·	-5	59*	-8%
Cc1ccc(-c2ccc3c(c2)O[C@@H](CN(C)C(=O)Nc2ccc(F)cc2)[C@H](C)CN([C@@H](C)CO)S3(=O)=O)cc1	·	·	1	·	·	54*	-10%
CCC(=O)N1[C@H](CO)[C@@H](c2ccccc2-c2cccc(C)c2)[C@@H]1C#N	·	·	7	9	·	-4	·
CC(C)Cc1nc2oc3c(NCCCN4CCOCC4)ncnc3c2c2c1CCC2	-3	-54	·	·	6	·	·
C[C@@H]1CN([C@H](C)CO)C(=O)Cc2cc(NS(C)(=O)=O)ccc2O[C@@H]1CN(C)C(=O)Nc1ccccc1	·	·	16	-3	·	-2	·
COCC(=O)Nc1ccc2c(c1)[C@H]1C[C@@H](CC(=O)NCc3ccc(-c4ccccc4)cc3)O[C@@H](CO)[C@H]1O2	·	·	3	18	·	5	·
COc1ccc(NC(=O)N(C)C[C@@H]2Oc3ccc(NC(=O)CCCN(C)C)cc3C(=O)N([C@H](C)CO)C[C@H]2C)cc1	·	·	-1	-30	·	1	·
O=C(NC[C@@H]1N[C@@H](CO)[C@H]1c1ccc(C2=CCCCC2)cc1)c1cccc(F)c1	·	·	-4	5	·	59*	0%
CCC(=O)N1[C@H](CN(C)C(C)=O)[C@@H](c2ccc(-c3ccccc3)cc2)[C@@H]1CO	·	·	1	-12	·	3	·
C[C@@H]1CN([C@H](C)CO)S(=O)(=O)c2ccc(C#Cc3ccncc3)cc2O[C@@H]1CN(C)C(=O)Nc1ccc2c(c1)OCO2	·	·	-9	70*	·	65*	-4%
COc1ccc(C(=O)CN2C(=O)c3ccccc3S2(=O)=O)cc1	·	102*	101*	93*	85*	87*	6%
C[C@H](CO)N1C[C@H](C)[C@H](CN(C)S(=O)(=O)c2cn(C)cn2)OCc2cn(nn2)CCCC1=O	·	·	-12	3	·	3	·

Bioassay records from PubChem.
